Results from the antibiotic and cytotoxicity screens of Wong et al. (2023).
The campaign covered roughly 39,000 compounds. About 3,300 (8.5%) were called active. What follows is part of a selection rich in actives, with near analogues and random picks from the rest.

Each compound was assayed on HepG2 (assay: cytotoxicity call (relative viability < 0.9)). Details: 10 µM.

Question: Which cytotoxicity call does the source give for `C[C@H](CO)N1C[C@H](C)[C@H](CN(C)Cc2ccc(C(F)(F)F)cc2)Oc2ccc(NC(=O)Nc3ccc(C(F)(F)F)cc3)cc2C1=O` here?
Answer: active

Question: For `CCO[C@@H]1OC(C(=O)N2CCN(Cc3ccccc3)CC2)=C[C@H](c2ccc(C(F)(F)F)cc2)[C@H]1CCCOC(=O)NCCCCCC(=O)NO`, which cytotoxicity call is on record?
Answer: inactive

Question: `C=CC(=O)NCCN1CCCCC1` was tested. Which cytotoxicity call did it give?
Answer: inactive

Question: How did the cytotoxicity call turn out when `COc1ccccc1C(=O)Nc1ccc2c(c1)C(=O)N(C)[C@H]1CC[C@H](CC(=O)NCc3ccc(Cl)c(Cl)c3)O[C@H]1CO2` was run?
Answer: active

Question: How did the cytotoxicity call turn out when `O=C(c1ccccc1O)N1CCOCC1` was run?
Answer: inactive

Question: With `Cc1cc(C(=O)Nc2cccc3c2O[C@H](CN(C)C(=O)Nc2ccc4c(c2)OCO4)[C@H](C)CN([C@@H](C)CO)C3=O)n(C)n1` as the compound, how does the cytotoxicity call read?
Answer: inactive

Question: For `C[C@H](CO)N1C[C@H](C)[C@@H](CN(C)S(=O)(=O)c2ccc(F)cc2)OCCCC[C@H](C)Oc2ccc(NC(=O)Nc3ccc(F)cc3)cc2C1=O`, which cytotoxicity call is on record?
Answer: inactive

Question: Which cytotoxicity call does the source give for `COCCNCc1ccc(-c2cc3nccc(Oc4ccc(NC(=S)NC(=O)Cc5ccc(F)cc5)cc4F)c3s2)nc1` here?
Answer: active

Question: For `C[C@@H]1CCCCO[C@@H](CN(C)Cc2ccc(Cl)c(Cl)c2)[C@H](C)CN([C@@H](C)CO)C(=O)c2cc(NC(=O)C3CCCCC3)ccc2O1`, which cytotoxicity call is on record?
Answer: inactive

Question: Which cytotoxicity call does the source give for `C[C@@H]1CCCCO[C@H](CN(C)C(=O)NC2CCCCC2)[C@@H](C)CN([C@@H](C)CO)C(=O)c2cc(NC(=O)c3ccncc3)ccc2O1` here?
Answer: inactive

Question: `CC(C)NC(=O)[C@@]1(c2ccc([N+](=O)[O-])cc2)CC(=O)N(CC23CC4CC(CC(C4)C2)C3)[C@@H]1c1ccc(CO)cc1I` was tested. Which cytotoxicity call did it give?
Answer: active

Question: For `COc1ccc(NC(=O)N(C)C[C@H]2OCCCC[C@H](C)Oc3ccc(NC(=O)c4ccccc4)cc3C(=O)N([C@H](C)CO)C[C@@H]2C)cc1`, which cytotoxicity call is on record?
Answer: inactive

Question: With `C[C@@H]1CCCCO[C@H](CN(C)S(=O)(=O)c2cccs2)[C@H](C)CN([C@H](C)CO)C(=O)c2cc(NC(=O)NC3CCCCC3)ccc2O1` as the compound, how does the cytotoxicity call read?
Answer: inactive

Question: How did the cytotoxicity call turn out when `C[C@@H]1CN([C@H](C)CO)C(=O)c2cc(NC(=O)Nc3ccc(C(F)(F)F)cc3)ccc2O[C@@H](C)CCCCO[C@@H]1CN(C)C(=O)c1ccccc1` was run?
Answer: inactive

Question: With `C[C@H]1CN([C@@H](C)CO)C(=O)c2cc(NS(=O)(=O)c3ccc(Cl)cc3)ccc2O[C@@H]1CN(C)Cc1ccc(-c2ccccc2)cc1` as the compound, how does the cytotoxicity call read?
Answer: inactive

Question: With `F[C@H]1CCNC1` as the compound, how does the cytotoxicity call read?
Answer: inactive

Question: `C[C@H](CO)N1C[C@H](C)[C@@H](CN(C)S(=O)(=O)c2ccc(F)cc2)Oc2ccc(NC(=O)Cn3cnnn3)cc2CC1=O` was tested. Which cytotoxicity call did it give?
Answer: inactive

Question: For `Cc1ccc(S(=O)(=O)Nc2cccc3c2O[C@@H](CN(C)S(=O)(=O)c2ccc(F)cc2)[C@H](C)CN([C@H](C)CO)C3=O)cc1`, which cytotoxicity call is on record?
Answer: inactive

Question: With `Cl.O=C(c1ccc(OCCN2CCCCC2)cc1)c1c(-c2ccc(O)cc2)sc2cc(O)ccc12` as the compound, how does the cytotoxicity call read?
Answer: active

Question: `COc1ccc([Si](C)(C)[C@H]2[C@H](CCO)O[C@@]3(C(=O)N(Cc4ccccc4)c4ccc(N5C(=O)c6cccc7cccc5c67)cc43)[C@@H]2C)cc1` was tested. Which cytotoxicity call did it give?
Answer: active

Question: For `C[C@@H]1CCCCO[C@H](CN(C)Cc2ccc(C(F)(F)F)cc2)[C@@H](C)CN([C@H](C)CO)C(=O)c2cc(NS(=O)(=O)c3ccc(Cl)cc3)ccc2O1`, which cytotoxicity call is on record?
Answer: active

Question: For `OCc1ccccc1O[C@@H]1O[C@H](CO)[C@@H](O)[C@H](O)[C@H]1O`, which cytotoxicity call is on record?
Answer: inactive

Question: For `CC(C)NC(=O)Nc1cccc2c1O[C@H](CN(C)C(=O)Nc1ccc3c(c1)OCO3)[C@H](C)CN([C@H](C)CO)C2=O`, which cytotoxicity call is on record?
Answer: inactive

Question: Which cytotoxicity call does the source give for `C[C@H](CO)N1C[C@H](C)[C@H](CN(C)C(=O)Nc2cccc(Cl)c2Cl)OCc2ccccc2-c2c(n(C)c3ccccc23)C1=O` here?
Answer: inactive

Question: Which cytotoxicity call does the source give for `CN(C)CC(=O)N1[C@H](CO)[C@@H](c2ccc(C3=CCCC3)cc2)C12CN(S(=O)(=O)Cc1ccccc1)C2` here?
Answer: inactive

Question: For `CC(C)(C[C@H]1CN(S(=O)(=O)c2cccc(C(F)(F)F)c2)c2cc(-c3cc(F)cc(OC(F)F)c3)ccc2O1)C(=O)O`, which cytotoxicity call is on record?
Answer: inactive

Question: `Cc1ccc(-c2csc(-c3ccc(CN)cc3)n2)cc1` was tested. Which cytotoxicity call did it give?
Answer: inactive

Question: With `CC(C)NC(=O)Nc1ccc2c(c1)CC(=O)N([C@H](C)CO)C[C@@H](C)[C@@H](CN(C)S(=O)(=O)c1ccc(Cl)cc1)O2` as the compound, how does the cytotoxicity call read?
Answer: inactive

Question: How did the cytotoxicity call turn out when `Cc1noc(C)c1S(=O)(=O)Nc1ccc2c(c1)C(=O)N([C@H](C)CO)C[C@H](C)[C@H](CN(C)C(=O)Nc1ccc(F)cc1)OCCCC[C@@H](C)O2` was run?
Answer: inactive

Question: `C[C@H]1CN([C@@H](C)CO)C(=O)c2cccc(NC(=O)C3CC3)c2O[C@H]1CN(C)S(=O)(=O)c1ccc(F)cc1` was tested. Which cytotoxicity call did it give?
Answer: inactive

Question: For `CN1CCN(C(=O)C[C@H]2CC[C@@H]3[C@H](COC[C@H](O)CN3S(=O)(=O)c3cccc(F)c3)O2)CC1`, which cytotoxicity call is on record?
Answer: inactive

Question: Which cytotoxicity call does the source give for `C[C@@H]1CN([C@H](C)CO)C(=O)c2cc(C#CCc3ccccc3)cnc2O[C@H]1CN(C)C(=O)Cc1cccnc1` here?
Answer: inactive

Question: Which cytotoxicity call does the source give for `C[C@@H]1CN([C@@H](C)CO)C(=O)c2cc(NS(=O)(=O)c3cn(C)cn3)ccc2O[C@@H](C)CCCCO[C@H]1CN(C)C` here?
Answer: inactive

Question: `C[C@H]1CN([C@@H](C)CO)C(=O)Cc2cc(NC(=O)Nc3ccc(C(F)(F)F)cc3)ccc2O[C@H]1CN(C)C(=O)Nc1ccc2c(c1)OCO2` was tested. Which cytotoxicity call did it give?
Answer: inactive

Question: Which cytotoxicity call does the source give for `C[C@H](CO)N1C[C@H](C)[C@@H](CN(C)S(=O)(=O)c2ccc(Cl)cc2)OCCCC[C@H](C)Oc2ccc(NC(=O)Nc3ccc4c(c3)OCO4)cc2C1=O` here?
Answer: inactive

Question: `CC(C)NC(=O)N(C)C[C@H]1Oc2c(NS(=O)(=O)c3ccc(F)cc3)cccc2C(=O)N([C@H](C)CO)C[C@@H]1C` was tested. Which cytotoxicity call did it give?
Answer: inactive

Question: Which cytotoxicity call does the source give for `CCCN1C[C@@H](C)[C@@H](OC)CN(C)C(=O)c2cc(NS(=O)(=O)c3cn(C)cn3)ccc2OC[C@H]1C` here?
Answer: inactive

Question: `COc1ccc(CN(C)C[C@H]2Oc3c(NC(=O)c4cc(C)nn4C)cccc3C(=O)N([C@@H](C)CO)C[C@@H]2C)cc1` was tested. Which cytotoxicity call did it give?
Answer: inactive

Question: For `C[C@@H]1CN([C@@H](C)CO)C(=O)c2ccccc2-c2ccccc2CO[C@@H]1CN(C)Cc1cccc(C(F)(F)F)c1`, which cytotoxicity call is on record?
Answer: inactive

Question: For `Cc1noc(C)c1NC(=O)N(C)C[C@H]1Oc2c(NC(=O)C3CC3)cccc2C(=O)N([C@H](C)CO)C[C@H]1C`, which cytotoxicity call is on record?
Answer: inactive

Question: With `COCCOC(=O)N1C(=O)[C@@]2(c3cc(C#CC4(O)CCCCCC4)ccc31)[C@H](C(=O)NC[C@H](O)c1ccccc1)[C@H]1C(=O)O[C@H](c3ccccc3)[C@H](c3ccccc3)N1[C@@H]2c1ccc(OCCO)cc1` as the compound, how does the cytotoxicity call read?
Answer: inactive

Question: For `CCCCC(=O)OC1CCC2C3CCc4cc(O)ccc4C3CCC12C` (configuration not stated), which cytotoxicity call is on record?
Answer: inactive

Question: `COc1ccc(-c2cnc3c(c2)C(=O)N([C@H](C)CO)C[C@H](C)[C@H](CN(C)C(=O)C2CCOCC2)O3)cc1` was tested. Which cytotoxicity call did it give?
Answer: inactive

Question: With `Brc1ccc(CSc2c[nH]c3ccccc23)cc1` as the compound, how does the cytotoxicity call read?
Answer: active

Question: How did the cytotoxicity call turn out when `Cc1c(C(=O)O)sc(=O)n1C` was run?
Answer: inactive

Question: `C[C@@H]1CN([C@@H](C)CO)C(=O)Cc2cc(NC(=O)Nc3ccc(C(F)(F)F)cc3)ccc2O[C@H]1CN(C)CC1CCCCC1` was tested. Which cytotoxicity call did it give?
Answer: active

Question: `COc1cccc(S(=O)(=O)N[C@H]2C=C[C@@H](CC(=O)NC3CCC3)O[C@H]2CO)c1` was tested. Which cytotoxicity call did it give?
Answer: inactive

Question: For `C[C@@H]1CCCCO[C@@H](CN(C)Cc2ccc(C(F)(F)F)cc2)[C@@H](C)CN([C@@H](C)CO)C(=O)c2cc(NC(=O)Nc3ccccc3)ccc2O1`, which cytotoxicity call is on record?
Answer: inactive

Question: `Cc1noc(C)c1NC(=O)N(C)C[C@H]1Oc2ccc(NS(C)(=O)=O)cc2C(=O)N([C@@H](C)CO)C[C@H]1C` was tested. Which cytotoxicity call did it give?
Answer: inactive

Question: For `CN(C)CCOc1ccc(C(=C(CCCl)c2ccccc2)c2ccccc2)cc1.O=C(O)CC(O)(CC(=O)O)C(=O)O`, which cytotoxicity call is on record?
Answer: active

Question: `COC(=O)C1=C(C)NC(C)=C(C(=O)OC)C1` was tested. Which cytotoxicity call did it give?
Answer: inactive

Question: How did the cytotoxicity call turn out when `C[C@@H]1CN([C@H](C)CO)C(=O)c2cc(NC(=O)C3CCCCC3)ccc2O[C@@H](C)CCCCO[C@@H]1CN(C)C(=O)Nc1cccc2ccccc12` was run?
Answer: active

Question: How did the cytotoxicity call turn out when `C[C@@H]1CN([C@H](C)CO)C(=O)c2cc(NC(=O)CCN3CCOCC3)ccc2O[C@@H]1CN(C)C(=O)Nc1ccc(F)cc1` was run?
Answer: inactive

Question: `NC(=O)c1ccc[n+](CC(=O)c2ccccc2)c1` was tested. Which cytotoxicity call did it give?
Answer: inactive

Question: For `C[C@H]1CN([C@@H](C)CO)C(=O)c2cc(NC(=O)CCCN(C)C)ccc2O[C@@H]1CN(C)S(=O)(=O)c1cn(C)cn1`, which cytotoxicity call is on record?
Answer: inactive

Question: Which cytotoxicity call does the source give for `O=C1CN(S(=O)(=O)Cc2ccccc2)C[C@@H]2[C@@H](c3ccc(C#Cc4cccc(F)c4)cc3)[C@@H](CO)N12` here?
Answer: active

Question: With `C[C@@H]1CN([C@@H](C)CO)C(=O)c2cc(NC(=O)Cc3ccccc3)ccc2O[C@H]1CN(C)S(=O)(=O)c1ccccc1` as the compound, how does the cytotoxicity call read?
Answer: inactive

Question: With `C[C@@H]1CN([C@@H](C)CO)C(=O)Cc2cc(NC(=O)Nc3ccc(F)cc3)ccc2O[C@H]1CN(C)C(=O)Nc1ccc(C(F)(F)F)cc1` as the compound, how does the cytotoxicity call read?
Answer: inactive

Question: With `CN(CC(=O)NC1CCCC1)S(=O)(=O)c1ccc2c(c1)c(=O)n(C)c(=O)n2C` as the compound, how does the cytotoxicity call read?
Answer: inactive

Question: With `Cc1noc(C)c1S(=O)(=O)N(C)C[C@H]1Oc2ccc(NS(=O)(=O)c3cccs3)cc2CC(=O)N([C@@H](C)CO)C[C@H]1C` as the compound, how does the cytotoxicity call read?
Answer: inactive

Question: How did the cytotoxicity call turn out when `C[C@@H]1CCCCO[C@H](CN(C)CC2CCCCC2)[C@H](C)CN([C@@H](C)CO)C(=O)c2cc(NC(=O)Nc3ccc(F)cc3)ccc2O1` was run?
Answer: active

Question: With `CNC(=O)C[C@@H]1CC[C@@H]2[C@H](COC[C@@H](O)CN2C(=O)c2ccccn2)O1` as the compound, how does the cytotoxicity call read?
Answer: inactive
